Measured values reported in PubChem BioAssay (NCATS).
Several values for one entry are separate records, joined by “and”; a condition that tells them apart may be missing. Identical values can stand only once. Results filed as inconclusive are left out. More than one record can exist for a structure, and the calls need not agree. Activity calls are given as the source filed them. Calls come from the whole dose curve; as a rule, active = well fitted inhibition curve with a large enough effect; inconclusive = small, poorly fitted or top-dose-only effect; inactive = flat fitted curve, though single readings scatter.

molecular target: Glutathione peroxidase 1 (Homo sapiens) (UniProt P07203); test: Primary qHTS Assay for Inhibitors of Recombinant Selenoprotein Glutathione Peroxidase 1 (GPX1) (AID 1845191); details: recombinant GPX1, GR-coupled NADPH fluorescence, 15 min; series mostly up to 48.8 µM; activity, negative = inhibition: at the top concentration; note: nearly all actives have a fitted effect of over 65% in size
In short: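 10 nM GPX1 + cpd, 30 min RT; start w/ 1 mM GSH, 0.5 mM cumene hydroperoxide, 0.5 mM NADPH, 100 nM GR, 0.01% BSA; buffer 50 mM Tris-HCl pH 7.5, 2 mM EDTA, 150 mM NaCl; Fl 340/450, 0 & 15 min.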
% is set by controls: 0 for no effect and ±100 for the full control effect; potency is the fitted concentration of half-maximal effect.

Glutathione peroxidase 1 (Homo sapiens), sequence (P07203 whole entry, looked up): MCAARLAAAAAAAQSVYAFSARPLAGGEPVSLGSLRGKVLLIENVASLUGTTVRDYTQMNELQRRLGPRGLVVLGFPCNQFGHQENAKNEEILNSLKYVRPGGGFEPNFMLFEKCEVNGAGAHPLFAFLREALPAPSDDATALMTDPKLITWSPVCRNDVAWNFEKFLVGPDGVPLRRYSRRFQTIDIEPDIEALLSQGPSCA

**Q.** For `CC(C)(O/N=C(\C(=O)N[C@@H]1C(=O)N2C(C(=O)[O-])=C(C[n+]3ccccc3)CS[C@H]12)c1csc(N)n1)C(=O)O`, which Potency is on record?
**A.** Its Potency is 7.85 µM (active).

**Q.** `O=C(Nc1ccc(O)cc1)c1ccccc1O` was tested. Which “activity, negative = inhibition” value did it give?
**A.** Its value is -10.4% (inactive).

**Q.** With `CCN(CC)CCOc1ccc2nc(N(C)C)sc2c1` as the compound, how does the “activity, negative = inhibition” value read?
**A.** The value was -20.9% [at 98.3 µM] (inactive).

**Q.** `C[N@+]12CCCC[C@@H]1CCC(=C(c1cccs1)c1cccs1)C2` was tested. Which “activity, negative = inhibition” value did it give?
**A.** The value was -10.8% (inactive).

**Q.** Which “activity, negative = inhibition” value does the source give for `CN(C)c1ccc(C(=C2C=CC(=[N+](C)C)C=C2)c2c(O)c(S(=O)(=O)[O-])cc3cc(S(=O)(=O)O)ccc23)cc1` here?
**A.** The value was -13.3% (inactive).

**Q.** How did the activity, negative = inhibition turn out when `CC(C)(C)CC(C)(C)c1cc(Cc2cc(C(C)(C)CC(C)(C)C)cc(-n3nc4ccccc4n3)c2O)c(O)c(-n2nc3ccccc3n2)c1` was run?
**A.** Its activity, negative = inhibition is -7.19% [at 4.49 µM] (inactive).

**Q.** With `CN[C@@H]1[C@@H](O)[C@@H](O[C@@H]2[C@@H](O)[C@H](O[C@H]3O[C@H](CN)[C@@H](O)[C@H](O)[C@H]3O)[C@@H](N)C[C@H]2NC(=O)C(O)CN)OC[C@]1(C)O` (stereo partly drawn) as the compound, how does the “activity, negative = inhibition” value read?
**A.** Its value is 4.92% (inactive).

**Q.** Which “activity, negative = inhibition” value does the source give for `CCOC(=O)Cc1ccc(-c2ccccc2)cc1` here?
**A.** Its value is -6.98% [at 98.3 µM] (inactive).

**Q.** For `CSc1nc2cc(Oc3cccc(Cl)c3Cl)c(Cl)cc2[nH]1`, which “activity, negative = inhibition” value is on record?
**A.** The value was 2.84% (inactive).

**Q.** For `Nc1nc(=O)n([C@@H]2CS[C@H](CO)O2)cc1F`, which “outcome” value is on record?
**A.** Its value is “inactive”.

**Q.** How did the Potency turn out when `CCOC(=O)[C@H](CS)NCCN[C@@H](CS)C(=O)OCC` was run?
**A.** Its Potency is 22.7 µM (active).

**Q.** How did the “outcome” value turn out when `O=C(O)c1ccc(NC(=O)[C@H](Cc2ccc(O)cc2)NC(=O)c2ccccc2)cc1` was run?
**A.** Its value is “inactive”.

**Q.** Which “outcome” value does the source give for `CCCCCCCCCCCCCCCCCCCCCC(=O)Nc1ccn([C@@H]2O[C@H](CO)[C@@H](O)[C@@H]2O)c(=O)n1` here?
**A.** Its value is “inactive [at 27.7 µM]”.

**Q.** How did the “activity, negative = inhibition” value turn out when `CN(C)C=Nc1c(I)cc(I)c(CCC(=O)O)c1I` was run?
**A.** Its value is -4.77% (inactive).

**Q.** How did the Potency turn out when `C[C@@H]1O[C@@H]1P(=O)(O)O` was run?
**A.** Its Potency is 11.1 µM (active).

**Q.** How did the “activity, negative = inhibition” value turn out when `NC[C@@H]1CC[C@@H](N)[C@@H](O[C@H]2[C@H](O)[C@@H](O[C@H]3O[C@H](CO)[C@@H](O)[C@H](N)[C@H]3O)[C@H](N)C[C@@H]2N)O1` was run?
**A.** The value was -28.4% [at 27.7 µM] (inactive).

**Q.** `FC(F)OC(Cl)C(F)(F)F` (stereo not drawn) was tested. Which “outcome” value did it give?
**A.** The value was “inactive”.

**Q.** `Cc1cc(-c2ccc(N=Nc3c(S(=O)(=O)O)cc4cc(S(=O)(=O)O)cc(N)c4c3O)c(C)c2)ccc1N=Nc1c(S(=O)(=O)O)cc2cc(S(=O)(=O)O)cc(N)c2c1O` was tested. Which “activity, negative = inhibition” value did it give?
**A.** Its value is -5.22% (inactive).

**Q.** Which “outcome” value does the source give for `CN(C)CCC(O)(c1ccccc1)c1ccccc1Cl` (stereo not drawn) here?
**A.** The value was “inactive”.

**Q.** How did the “outcome” value turn out when `O=[N+]([O-])O[C@@H]1CO[C@H]2[C@@H]1OC[C@@H]2O` was run?
**A.** Its value is “inactive [at 98.3 µM]”.

**Q.** With `O=C(O)c1cc(N=Nc2ccc(O)c(C(=O)O)c2)ccc1O` as the compound, how does the “activity, negative = inhibition” value read?
**A.** The value was -19.4% (inactive).

**Q.** With `O=C1c2ccccc2C(=O)c2c1ccc(O)c2O` as the compound, how does the “activity, negative = inhibition” value read?
**A.** Its value is -21.4% (inactive).

**Q.** Which Potency does the source give for `Cc1cc(=O)c(C(=O)N[C@@H](C(=O)N[C@@H]2C(=O)N3C(C(=O)O)=C(CSc4nnnn4C)CS[C@H]23)c2ccc(O)cc2)c[nH]1` here?
**A.** The Potency was 12.8 µM (active).

**Q.** For `Nc1nc2c(c(=O)[nH]1)N(C=O)C(CNc1ccc(C(=O)N[C@@H](CCC(=O)O)C(=O)O)cc1)CN2` (stereo partly drawn), which activity, negative = inhibition is on record?
**A.** Its activity, negative = inhibition is -12.1% [at 0.4 µM] (inactive).

**Q.** For `N=C(N)c1ccc(/C=C/c2ccc(C(=N)N)cc2O)cc1`, which “activity, negative = inhibition” value is on record?
**A.** The value was -13% (inactive).

**Q.** `COc1ccc([C@@H]2CC(=O)c3c(O)cc(O[C@@H]4O[C@H](CO[C@@H]5O[C@@H](C)[C@H](O)[C@@H](O)[C@H]5O)[C@@H](O)[C@H](O)[C@H]4O)cc3O2)cc1O` was tested. Which “outcome” value did it give?
**A.** The value was “inactive”.

**Q.** How did the “activity, negative = inhibition” value turn out when `Cc1cc(O)c2c(c1)O[C@@]1(C)CC[C@H]3C(C)(C)CCCC34CO[C@@H]2[C@H]41` (stereo partly drawn) was run?
**A.** Its value is -6.03% (inactive).

**Q.** Which “activity, negative = inhibition” value does the source give for `CN(C)CCC=C1c2ccccc2C(C)(C)c2ccccc21` here?
**A.** Its value is -15.7% (inactive).

**Q.** For `C=CC[C@@H]1/C=C(\C)C[C@H](C)C[C@H](OC)[C@H]2O[C@@](O)(C(=O)C(=O)N3CCCC[C@H]3C(=O)O[C@H](/C(C)=C/[C@@H]3CC[C@@H](O)[C@H](OC)C3)[C@H](C)[C@@H](O)CC1=O)[C@H](C)C[C@@H]2OC`, which Potency is on record?
**A.** Its Potency is “inactive and 2.55 µM (active)”.

**Q.** How did the “activity, negative = inhibition” value turn out when `CO[C@@H]1[C@H](OC(=O)/C=C/C=C/C=C/C=C/C(=O)O)CC[C@]2(CO2)[C@H]1[C@@]1(C)O[C@@H]1CC=C(C)C` was run?
**A.** Its value is -19.1% (inactive).

**Q.** How did the “outcome” value turn out when `CC(C)[C@@H](C)/C=C/[C@@H](C)[C@H]1CC[C@H]2/C(=C/C=C3\C[C@@H](O)CC[C@@H]3C)CCC[C@]12C` was run?
**A.** The value was “inactive”.

**Q.** With `NC[C@H]1O[C@H](O[C@H]2[C@H](O)[C@@H](O[C@H]3O[C@H](CO)[C@@H](O)[C@H](N)[C@H]3O)[C@H](N)C[C@@H]2N)[C@H](O)[C@@H](O)[C@@H]1O` as the compound, how does the outcome read?
**A.** Its outcome is “inactive [at 4.49 µM]”.

**Q.** With `CCCC1C(=O)N2C(N(C)C)=Nc3ccc(C)cc3N2C1=O` (stereo not drawn) as the compound, how does the “activity, negative = inhibition” value read?
**A.** The value was -16.2% [at 98.3 µM] (inactive).
